{"source": "PubChem BioAssay (EPA / NIEHS)", "note": "Records with an inconclusive call do not appear. Activity calls are given as the source filed them. The calls were made as follows: active = hit-call score of the fitted dose curve at least 0.9, where 1 is the maximum; inconclusive = response in the unintended direction; inactive = score below 0.9."}
{"read-out": "Broad substrate specificity ATP-binding cassette transporter ABCG2 (Homo sapiens) (UniProt Q9UNQ0)", "assay": "CLD_ABCG2_6hr: CellzDirect (CLD) Gene Expression Assay for ABC Transporter (ABCG2) at 6 hours (AID 2283660)", "procedure": "CLD_6hr is a cell-based, multiplexed-readout assay that uses hepatocyte, a human liver primary cell, with measurements taken at 6 hours after chemical dosing in a 96-well plate.CLD_ABCG2_6hr is one of 16 assay component(s) measured or calculated from the CLD_6hr assay. It is designed to make measurements of mRNA induction, a form of inducible reporter, as detected with chemiluminescence signals by Quantitative Nuclease Protection Assay (qNPA) technology.Data from the assay component CLD_ABCG2_6hr was analyzed at the endpoint, CLD_ABCG2_6hr, in the positive analysis fitting direction relative to DMSO as the negative control and baseline of activity. Using a type of inducible reporter, gain-of-signal activity can be used to understand changes in the reporter gene as they relate to the gene ABCG2. Furthermore, this assay endpoint can be referred to as a primary readout. To generalize the intended target to other relatable targets, this assay endpoint is annotated to the transporter intended target family, where subfamily is ABC transporter.\nHuman hepatocyte cultures were treated daily for two consecutive days with fresh dosing solutions containing appropriate concentrations of the 320 ToxCast chemicals (chemical identities were blinded to CellzDirect and other ToxCast collaborators), vehicle control (0.2% DMSO), and positive control inducers as summarized in Table 1. Due to the large number of treatment groups and chemicals examined, the ToxCast chemicals were divided into two groups (spanning two independent cultures of hepatocytes from separate donor preparations (Hu778: ToxCast plates 1 and 2; Hu776: ToxCast plates 3 and 4). Each preparation of human hepatocyte cultures was treated with respective vehicle control, medium only control, set of six positive controls/reference chemicals for the five hepatic receptor pathways, and a subset of eight of the ToxCast chemicals (indoxacarb, pyrithiobac-sodium, norflurazon, cyhalofop-butyl, methomyl, thiram, acetochlor, and propiconazole). These replicate data, coupled with internal replicates designed within the blinded ToxCast chemical library, provided additional data to evaluate interindividual differences between hepatocyte preparations and their potential impact on chemical profiles.Cell morphology and integrity were evaluated using phase-contrast microscopy as an indicator of hepatocyte cell health (Tyson & Green, 1987). Cultures for each treatment group (i.e., media, vehicle [0.2% DMSO], positive control inducers [multiple concentrations], and the ToxCast chemicals [multiple concentrations]) were observed and cell morphology was assessed relative to vehicle control cultures at each harvest time point (0, 6, 24, or 48 h). […] Images were evaluated at the conclusion of the study to assess changes in cell integrity and account for the effects of chemical exposure on uncharacteristic changes in concentration-dependent gene expression profiles. The results from these determinations of apparent cytotoxicity were annotated (yes/no) alongside the corresponding qNPA data for reference.At the conclusion of each treatment period, hepatocyte cultures (96-well) were washed with 1 volume of HBSS, lysed by addition of 25 ul ArrayPlate lysis buffer (HTG, Tucson, AZ), and 70 ul/well of Denaturation Oil, denatured by incubation at 95C for 10 min, and frozen at approximately -70C until analysis by nuclease protection assay (qNPA) (Roberts et al., 2007). For qNPA analysis, cell lysates were thawed at 50C for approximately 30 min, qNPA probes were added, and samples were incubated at 95C for 10 min to begin the detection process by denaturing the target RNA, dissociating the duplexes and secondary structure hybridization. At the conclusion of the hybridization period, S1 nuclease reagent was added to each sample to digest all nonprotected nucleotides at 50C for 60-90 min. […]"}
{"smiles": "CN1CSC(=S)N(C)C1", "outcome": "inactive"}
{"smiles": "OCCOc1ccccc1", "outcome": "inactive"}
{"smiles": "CC1(C)C(C=C(Cl)Cl)C1C(=O)OC(C#N)c1ccc(F)c(Oc2ccccc2)c1", "note": "(stereo not drawn)", "outcome": "inactive"}
{"smiles": "O=[N+]([O-])/N=C1\\NCCN1Cc1ccc(Cl)nc1", "outcome": "inactive"}
{"smiles": "C[C@H]1[C@H](c2ccc(Cl)cc2)SC(=O)N1C(=O)NC1CCCCC1", "outcome": "inactive"}
{"smiles": "Clc1ccccc1-c1nnc(-c2ccccc2Cl)nn1", "outcome": "inactive"}
{"smiles": "O=S1OCC2C(CO1)C1(Cl)C(Cl)=C(Cl)C2(Cl)C1(Cl)Cl", "note": "(stereo not drawn)", "outcome": "inactive"}
{"smiles": "ClC1C(Cl)C(Cl)C(Cl)C(Cl)C1Cl", "note": "(stereo not drawn)", "outcome": "inactive"}
{"smiles": "O=[N+]([O-])c1c(Cl)c(Cl)c(Cl)c(Cl)c1Cl", "outcome": "inactive"}
{"smiles": "CCOc1nc(NC)nc(NC(=O)NS(=O)(=O)c2ccccc2C(=O)OC)n1", "outcome": "inactive"}
{"smiles": "CNC(=O)Oc1cccc(N=CN(C)C)c1", "outcome": "inactive"}
{"smiles": "COc1cc(OC)nc(NC(=O)NS(=O)(=O)c2cc(NC=O)ccc2C(=O)N(C)C)n1", "outcome": "inactive"}
{"smiles": "CNC(=O)Oc1ccccc1OC(C)C", "outcome": "inactive"}
{"smiles": "CCOCN(C(=O)CCl)c1c(C)cccc1CC", "outcome": "inactive"}
{"smiles": "CC1(c2ccc(Oc3ccccc3)cc2)OC(=O)N(Nc2ccccc2)C1=O", "note": "(stereo not drawn)", "outcome": "inactive"}
{"smiles": "CCS(=O)(=O)c1cccnc1S(=O)(=O)NC(=O)Nc1nc(OC)cc(OC)n1", "outcome": "inactive"}
{"smiles": "N#CN", "outcome": "inactive"}
{"smiles": "O=C(O)C(F)(F)C(F)(F)C(F)(F)C(F)(F)C(F)(F)C(F)(F)C(F)(F)F", "outcome": "inactive"}
{"smiles": "CCCN(CCC)c1c([N+](=O)[O-])cc(C(F)(F)F)cc1[N+](=O)[O-]", "outcome": "inactive"}
{"smiles": "CCC(C)(C)C(=O)OC1=C(c2ccc(Cl)cc2Cl)C(=O)OC12CCCCC2", "outcome": "inactive"}
{"smiles": "COC(=O)c1ccccc1S(=O)(=O)NC(=O)N(C)c1nc(C)nc(OC)n1", "outcome": "inactive"}
{"smiles": "O=C(O)COc1ccc(Cl)cc1Cl", "outcome": "inactive"}
{"smiles": "CCc1ccc(C(=O)NN(C(=O)c2cc(C)cc(C)c2)C(C)(C)C)cc1", "outcome": "inactive"}
{"smiles": "CC(C)(C)C(O)C(Oc1ccc(Cl)cc1)n1cncn1", "note": "(stereo not drawn)", "outcome": "inactive"}
{"smiles": "CCC(C)Nc1c([N+](=O)[O-])cc(C(C)(C)C)cc1[N+](=O)[O-]", "note": "(stereo not drawn)", "outcome": "inactive"}
{"smiles": "O=C(O)CCCOc1ccc(Cl)cc1Cl", "outcome": "inactive"}
{"smiles": "COC(=O)c1ccccc1CS(=O)(=O)NC(=O)Nc1nc(OC)cc(OC)n1", "outcome": "inactive"}
{"smiles": "O=C1c2ccccc2C(=O)N1SC(Cl)(Cl)Cl", "outcome": "inactive"}
{"smiles": "N#Cc1c(Cl)c(Cl)c(Cl)c(C#N)c1Cl", "AC50": "20 µM (active)"}
{"smiles": "CC(C)(C)C(O)/C(=C\\c1ccc(Cl)cc1Cl)n1cncn1", "note": "(stereo not drawn)", "outcome": "inactive"}
{"smiles": "COP(=O)(OC)OC=C(Cl)Cl", "outcome": "inactive"}
{"smiles": "Oc1ccc(Cl)cc1Cc1ccccc1", "outcome": "inactive"}
{"smiles": "CCC(C)(NC(=O)c1cc(Cl)c(C)c(Cl)c1)C(=O)CCl", "note": "(stereo not drawn)", "outcome": "inactive"}
{"smiles": "CC(C)OC(=O)Nc1cccc(Cl)c1", "outcome": "inactive"}
{"smiles": "COP(=S)(OC)Oc1ccc([N+](=O)[O-])cc1", "outcome": "inactive"}
{"smiles": "CNC(=O)/C=C(\\C)OP(=O)(OC)OC", "outcome": "inactive"}
{"smiles": "CC(C)N(C(=O)COc1nnc(C(F)(F)F)s1)c1ccc(F)cc1", "outcome": "inactive"}
{"smiles": "CC[C@H](C)[C@H]1O[C@]2(C=C[C@@H]1C)C[C@@H]1C[C@@H](C/C=C(\\C)[C@@H](O[C@H]3C[C@H](OC)[C@@H](O[C@H]4C[C@H](OC)[C@@H](O)[C@H](C)O4)[C@H](C)O3)[C@@H](C)/C=C/C=C3\\CO[C@@H]4[C@H](O)C(C)=C[C@@H](C(=O)O1)[C@]34O)O2", "note": "(tested in a mixture with another compound)", "outcome": "inactive"}
